Values joined by “and” are separate entries in the source; they are usually repeats but may differ in a detail not shown here. Equal entries are not always repeated. Active and inactive are the calls of the source. How the source made its calls: active means hit-call score of the fitted dose curve at least 0.9, where 1 is the maximum; inactive means score below 0.9.

One experiment in a line: ATG_PXRE_CIS: Attagene CIS-FACTORIAL HepG2 Assay for human Pregnane X Receptor Element (PXRE) (AID 2282957). The conditions noted are these: HepG2 Attagene CIS-FACTORIAL PXRE reporter, mRNA; actives raise or lower the signal. The procedure, abridged: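 Bidirectional activity, baselined to DMSO, derived from reporter mRNA fluorescence (RT-PCR plus capillary electrophoresis) in HepG2 cells bearing cis-promoter reporter units, 24 h exposure.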
One may read the AC50 as the concentration giving half of the maximal activity seen. As to `O=c1cc(-c2ccccc2)oc2ccc3ccccc3c12`, the AC50 is 1.08 µM (active) and 2.24 µM (active).

Regarding `O=C(Nc1ccc(Cl)c(Cl)c1)c1cc(Cl)cc(Cl)c1O`, the half-maximal activity concentration (AC50) was 1.49 µM (active).

For `c1ccc2c(c1)CCC2`, the compound was classed as inactive.

Take `O=C1Cc2ccccc2N1c1c(Cl)cccc1Cl`: the half-maximal activity concentration (AC50) is 0.484 µM (active).

Turning to `Clc1ccc(Nc2nnc(Cc3ccncc3)c3ccccc23)cc1`, the AC50 is 1.45 µM (active).

Consider `Brc1cc(Br)c(Oc2c(Br)cc(Br)c(Br)c2Br)cc1Br`, for which the result was inactive.

On to `C=CC(=O)OCCC(F)(F)C(F)(F)C(F)(F)C(F)(F)C(F)(F)C(F)(F)F`, for which the call was inactive.

Take `O=C(C=C(O)C(F)(F)F)C(F)(F)F`: the half-maximal activity concentration (AC50) was 99 µM (active).

As to `Nc1cc(Cl)c(-c2cc(Cl)c(N)cc2Cl)cc1Cl`, the AC50 was 2.97 µM (active).

For the compound `COC(O)c1ccccc1` (stereo unspecified), the half-maximal activity concentration (AC50) was 75.1 µM (active).

`CC1CCC(C(=O)O)CC1` (stereo unspecified): the call was inactive.

In the case of `Cc1ccc(N=Nc2c(O)ccc3ccccc23)c(C)c1`, the AC50 was 2.81 µM (active).

Consider `Cc1[nH]nc2c1N=C(c1ccccc1Cl)c1cc([N+](=O)[O-])ccc1N2`, for which the AC50 was 3.76 µM (active).

Consider `O=C(O)C(=O)O`, for which the compound was called inactive.

As for `CCc1cccc(CC)c1N(COC)C(=O)CS(=O)(=O)O`, the AC50 is 3.8 µM (active).

With `Clc1ccc2c(Cl)ccnc2c1`, the call was inactive.

On to `COC1=CC(=O)C[C@@H](C)[C@]12Oc1c(Cl)c(OC)cc(OC)c1C2=O`, for which the result was inactive.

Consider `CCc1cccc(CC)c1NC(=O)C(=O)O`, for which the compound was classed as inactive.

As for `O=CC(F)(F)C(F)(F)C(F)(F)F`, the compound was called inactive.

`CCCCCCc1ccc(N)cc1`: the result was inactive.

Turning to `COc1cccc(O)c1`, the result was inactive.

On to `FC(F)(F)C1(F)C(F)(F)C(F)(F)C(F)(F)C1(F)F`, for which the compound was classed as inactive.

As to `C=CC(=O)OCCC(F)(F)C(F)(F)C(F)(F)C(F)(F)C(F)(F)C(F)(F)C(F)(F)C(F)(F)F`, the outcome was inactive.

In the case of `CCCCCc1ccc(O)cc1`, the concentration at half-maximal activity (AC50) is 33.4 µM (active).

With `FC(F)(F)C(F)(F)C(F)(F)C(F)(F)I`, the outcome was inactive.

Turning to `OCCN1CN(CCO)CN(CCO)C1`, the concentration at half-maximal activity (AC50) is 30 µM (active).

For `Oc1c(Cl)cc(Cl)cc1Sc1cc(Cl)cc(Cl)c1O`, the AC50 was 3.03 µM (active).

As for `COc1cc([N+](=O)[O-])ccc1N`, the compound was classed as inactive.

Consider `CC(C)(c1ccc(Oc2ccc(N)cc2)cc1)c1ccc(Oc2ccc(N)cc2)cc1`, for which the concentration at half-maximal activity (AC50) is 2.01 µM (active).

As for `CCCC=O`, the compound was called inactive.

As for `CCCCCCCCC(C)=O`, the outcome was inactive.

Consider `NC(C(F)(F)F)C(F)(F)F`, for which the result was inactive.

As to `Cc1ccc(C)c(S(=O)(=O)O)c1`, the result was inactive.

A short description of a further experiment: ATG_PPRE_CIS: Attagene CIS-FACTORIAL HepG2 Assay for human Peroxisome Proliferator-activated Response Element (PPRE) (AID 2282958). The conditions noted are these: HepG2 PPRE cis-element reporter, Attagene transcription factor profiling; actives raise or lower the signal. The procedure, abridged:
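HepG2, transient MRTU transfection (cis promoter elements, endogenous TFs). 24 h dosing. RNA → oligo(dT) RT → PCR → 6-FAM primer extension → HpaI digest → CE. Bidirectional fit vs DMSO.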
On to `O=c1cc(-c2ccccc2)oc2ccc3ccccc3c12`, for which the result was inactive.

On to `O=C(Nc1ccc(Cl)c(Cl)c1)c1cc(Cl)cc(Cl)c1O`, for which the AC50 was 0.648 µM (active).

Regarding `c1ccc2c(c1)CCC2`, the outcome was inactive.

Turning to `O=C1Cc2ccccc2N1c1c(Cl)cccc1Cl`, the call was inactive.

For the compound `Clc1ccc(Nc2nnc(Cc3ccncc3)c3ccccc23)cc1`, the compound was called inactive.

Turning to `Brc1cc(Br)c(Oc2c(Br)cc(Br)c(Br)c2Br)cc1Br`, the compound was called inactive.

In the case of `C=CC(=O)OCCC(F)(F)C(F)(F)C(F)(F)C(F)(F)C(F)(F)C(F)(F)F`, the compound was classed as inactive.

As for `O=C(C=C(O)C(F)(F)F)C(F)(F)F`, the compound was classed as inactive.

As to `Nc1cc(Cl)c(-c2cc(Cl)c(N)cc2Cl)cc1Cl`, the call was inactive.

`CCC(=O)C=Cc1ccc(OC)cc1`: the compound was called inactive.

As to `COC(O)c1ccccc1` (stereo unspecified), the compound was classed as inactive.

Consider `CC1CCC(C(=O)O)CC1` (stereo unspecified), for which the call was inactive.

`CC1CNCC(C)O1` (stereo unspecified): the compound was called inactive.

Regarding `Cc1ccc(N=Nc2c(O)ccc3ccccc23)c(C)c1`, the call was inactive.

Take `Nc1ccc(O)c(C(=O)O)c1`: the compound was classed as inactive.

On to `CCc1cccc(CC)c1N(COC)C(=O)CS(=O)(=O)O`, for which the outcome was inactive.

For `Clc1ccc2c(Cl)ccnc2c1`, the AC50 was 41.2 µM (active).

`COC1=CC(=O)C[C@@H](C)[C@]12Oc1c(Cl)c(OC)cc(OC)c1C2=O`: the compound was classed as inactive.

As for `O=C(Nc1cccc([N+](=O)[O-])c1)c1cc2ccccc2cc1O`, the AC50 was 4.22 µM (active).

`CCc1cccc(CC)c1NC(=O)C(=O)O`: the outcome was inactive.

For the compound `O=CC(F)(F)C(F)(F)C(F)(F)F`, the call was inactive.

As for `CCCCCCc1ccc(N)cc1`, the compound was called inactive.

For the compound `COc1cccc(O)c1`, the call was inactive.

In the case of `FC(F)(F)C1(F)C(F)(F)C(F)(F)C(F)(F)C1(F)F`, the result was inactive.

As for `C=CC(=O)OCCC(F)(F)C(F)(F)C(F)(F)C(F)(F)C(F)(F)C(F)(F)C(F)(F)C(F)(F)F`, the compound was called inactive.

Consider `CCCCCc1ccc(O)cc1`, for which the result was inactive.

Consider `O=C1OC(=O)c2cc(-c3ccc4c(c3)C(=O)OC4=O)ccc21`, for which the compound was classed as inactive.

For the compound `FC(F)(F)C(F)(F)C(F)(F)C(F)(F)I`, the compound was called inactive.

Consider `OCCN1CN(CCO)CN(CCO)C1`, for which the call was inactive.

For the compound `Oc1c(Cl)cc(Cl)cc1Sc1cc(Cl)cc(Cl)c1O`, the concentration at half-maximal activity (AC50) is 1.52 µM (active).

In the case of `COc1cc([N+](=O)[O-])ccc1N`, the compound was called inactive.

As to `CC(C)(c1ccc(Oc2ccc(N)cc2)cc1)c1ccc(Oc2ccc(N)cc2)cc1`, the outcome was inactive.

On to `CCCC=O`, for which the result was inactive.

For `CCCCCCCCC(C)=O`, the outcome was inactive.

As for `NC(C(F)(F)F)C(F)(F)F`, the outcome was inactive.

Take `Cc1ccc(C)c(S(=O)(=O)O)c1`: the outcome was inactive.

A further experiment in a line: ATG_RORE_CIS: Attagene CIS-FACTORIAL HepG2 Assay for human RAR-related Orphan Receptor Element (RORE) (AID 2282959). The settings on record: HepG2 Attagene cis-factorial RORE reporter, mRNA; actives raise or lower the signal. The essentials:
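Transient MRTU transfection of human HepG2 liver cells (FuGene 6); 24 h compound exposure; TriZol RNA, oligo(dT) RT, PCR, FAM labeling, HpaI cut, CE fragment analysis. DMSO = negative control/baseline.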
On to `O=c1cc(-c2ccccc2)oc2ccc3ccccc3c12`, for which the outcome was inactive.

In the case of `O=C(Nc1ccc(Cl)c(Cl)c1)c1cc(Cl)cc(Cl)c1O`, the concentration at half-maximal activity (AC50) is 0.903 µM (active).

As for `c1ccc2c(c1)CCC2`, the result was inactive.

Turning to `O=C1Cc2ccccc2N1c1c(Cl)cccc1Cl`, the result was inactive.

With `Clc1ccc(Nc2nnc(Cc3ccncc3)c3ccccc23)cc1`, the AC50 is 15.8 µM (active).

Turning to `Brc1cc(Br)c(Oc2c(Br)cc(Br)c(Br)c2Br)cc1Br`, the call was inactive.

With `C=CC(=O)OCCC(F)(F)C(F)(F)C(F)(F)C(F)(F)C(F)(F)C(F)(F)F`, the compound was classed as inactive.

Turning to `O=C(C=C(O)C(F)(F)F)C(F)(F)F`, the compound was called inactive.

With `Nc1cc(Cl)c(-c2cc(Cl)c(N)cc2Cl)cc1Cl`, the compound was classed as inactive.

In the case of `CCC(=O)C=Cc1ccc(OC)cc1`, the result was inactive.

Regarding `COC(O)c1ccccc1` (stereo unspecified), the compound was classed as inactive.

`CC1CCC(C(=O)O)CC1` (stereo unspecified): the call was inactive.

On to `CC1CNCC(C)O1` (stereo unspecified), for which the outcome was inactive.

With `Cc1ccc(N=Nc2c(O)ccc3ccccc23)c(C)c1`, the result was inactive.

As for `Nc1ccc(O)c(C(=O)O)c1`, the outcome was inactive.

With `Cc1[nH]nc2c1N=C(c1ccccc1Cl)c1cc([N+](=O)[O-])ccc1N2`, the call was inactive.

For the compound `CCc1cccc(CC)c1N(COC)C(=O)CS(=O)(=O)O`, the outcome was inactive.

Consider `Clc1ccc2c(Cl)ccnc2c1`, for which the call was inactive.

As to `COC1=CC(=O)C[C@@H](C)[C@]12Oc1c(Cl)c(OC)cc(OC)c1C2=O`, the compound was called inactive.

With `O=C(Nc1cccc([N+](=O)[O-])c1)c1cc2ccccc2cc1O`, the AC50 was 5.99 µM (active).

Take `CCc1cccc(CC)c1NC(=O)C(=O)O`: the outcome was inactive.

As for `O=CC(F)(F)C(F)(F)C(F)(F)F`, the compound was classed as inactive.

As for `CCCCCCc1ccc(N)cc1`, the call was inactive.

`COc1cccc(O)c1`: the result was inactive.

Regarding `FC(F)(F)C1(F)C(F)(F)C(F)(F)C(F)(F)C1(F)F`, the outcome was inactive.

`C=CC(=O)OCCC(F)(F)C(F)(F)C(F)(F)C(F)(F)C(F)(F)C(F)(F)C(F)(F)C(F)(F)F`: the result was inactive.

For `CCCCCc1ccc(O)cc1`, the outcome was inactive.

`O=C1OC(=O)c2cc(-c3ccc4c(c3)C(=O)OC4=O)ccc21`: the compound was classed as inactive.

For `FC(F)(F)C(F)(F)C(F)(F)C(F)(F)I`, the outcome was inactive.

Consider `OCCN1CN(CCO)CN(CCO)C1`, for which the call was inactive.

`Oc1c(Cl)cc(Cl)cc1Sc1cc(Cl)cc(Cl)c1O`: the concentration at half-maximal activity (AC50) is 2.56 µM (active).

Consider `COc1cc([N+](=O)[O-])ccc1N`, for which the outcome was inactive.

For the compound `CC(C)(c1ccc(Oc2ccc(N)cc2)cc1)c1ccc(Oc2ccc(N)cc2)cc1`, the compound was classed as inactive.

Take `CCCC=O`: the call was inactive.

With `CCCCCCCCC(C)=O`, the compound was classed as inactive.

`NC(C(F)(F)F)C(F)(F)F`: the compound was called inactive.

`Cc1ccc(C)c(S(=O)(=O)O)c1`: the call was inactive.

Values taken from PubChem BioAssay (EPA / NIEHS).
